Test systems include NCI-H23 lung; NCI-H226 lung; NCI-H322M lung; HOP-62 NSCLC; NCI-H460 lung; HOP-92 NSCLC; NCI-H522 lung; A549/ATCC NSCLC; 786-0 renal; COLO 205 colon; DU-145 prostate; K-562 leukemia; MALME-3M melanoma; MDA-MB-231 breast; RXF 393 renal; SF-268 CNS; SF-295 CNS; SF-539 CNS; UACC-257 melanoma; M14 melanoma.
Common to all, as to test: NCI-60 one-dose screen, 48 h (100 = growth as untreated, 0 = no growth, -100 = all killed)
Common to all, as to settings: 10 µM

Experimental findings from PubChem BioAssay (NCI) are described below.

About 83,000 compounds went through this panel and 20% of them were active in at least one assay; those are over-represented in the sample as a whole.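 Growth was measured after 48 h exposure to one concentration of compound in 96-well plates. Values under 10 count as active.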 A number with no mark means an inactive call. The source made the active and inactive calls.

For the compound `CCCCCCCC/C=C/CCCCCCCCC1=NCCN1CCO`, the growth in the test on NCI-H23 lung was 76.5%; in the test with NCI-H226 lung, 86.9%; in the test with NCI-H322M lung it was 55.5%; in the test on HOP-62 NSCLC, 75.9%; in the test on NCI-H460 lung, -34% (active); in the test on HOP-92 NSCLC it was -5.31% (active). Moreover, the growth in the test on NCI-H522 lung is 76.7%; with A549/ATCC NSCLC it was 77.5%; in the test on 786-0 renal, 75%; in the test with COLO 205 colon, 70.7%; in the test on DU-145 prostate it was 84.7%; in the test with K-562 leukemia it was -11.8% (active). The growth was 85.8% in the test on MALME-3M melanoma; 68.3% in the test with MDA-MB-231 breast; 56.8% with RXF 393 renal; 77.3% in the test with SF-268 CNS; 39.6% with SF-295 CNS; 75.6% in the test with SF-539 CNS. Also, the growth in the test with UACC-257 melanoma was 83.5%; in the test with M14 melanoma it was 74%.

In the case of `CCOC(=O)Nc1ccc2c(c1)C(=O)N(CC)c1ccccc1O2`, the growth is 30.1% with NCI-H23 lung; 14.5% in the test on NCI-H226 lung; 50% in the test with NCI-H322M lung; 24.8% with HOP-62 NSCLC; 9.56% (active) with NCI-H460 lung; 33.7% in the test with HOP-92 NSCLC. For the same compound, the growth in the test with NCI-H522 lung is -39% (active); in the test on A549/ATCC NSCLC, 19.4%; with 786-0 renal it was 31.1%; with COLO 205 colon, -29.8% (active); with DU-145 prostate, 7.48% (active); in the test on K-562 leukemia it was 8.79% (active). The growth with MALME-3M melanoma is 68%; with MDA-MB-231 breast, 20.2%; with RXF 393 renal, -4.5% (active); in the test with SF-268 CNS, 42.1%; with SF-295 CNS it was 3.36% (active); in the test with SF-539 CNS, 4.79% (active). Further, the growth in the test on UACC-257 melanoma was 64.1%; with M14 melanoma it was 11.1%.

On to `Nc1c(C(=O)NC2CCCCC2)sc2nc3c(cc12)C(=O)CCC3`, for which the growth with NCI-H23 lung is 98.7%; in the test with NCI-H226 lung it was 95.4%; with NCI-H322M lung, 105%; in the test on HOP-62 NSCLC, 120%; with NCI-H460 lung, 103%; in the test with HOP-92 NSCLC, 82.9%. Moreover, the growth in the test on NCI-H522 lung was 98.6%; in the test on A549/ATCC NSCLC, 84.5%; in the test on 786-0 renal it was 99.5%; with COLO 205 colon it was 116%; in the test with DU-145 prostate, 102%; in the test with K-562 leukemia it was 88.4%. Further, the growth in the test on MALME-3M melanoma was 139%; in the test with MDA-MB-231 breast it was 101%; in the test on RXF 393 renal, 92.1%; in the test on SF-268 CNS, 109%; in the test on SF-295 CNS it was 88.8%; with SF-539 CNS it was 107%. In addition, the growth is 88.1% with UACC-257 melanoma and 103% with M14 melanoma.

As to `O=S(=O)(NC1c2ccccc2Oc2ccccc21)c1cc(Cl)ccc1Cl`, the growth with NCI-H23 lung was 97.6%; in the test with NCI-H226 lung, 83.4%; in the test with NCI-H322M lung, 90%; in the test with HOP-62 NSCLC, 89.4%; in the test with NCI-H460 lung, 105%; in the test on HOP-92 NSCLC, 60.2%. Moreover, the growth was 29.5% in the test on NCI-H522 lung; 97.1% in the test on A549/ATCC NSCLC; 84.6% in the test on 786-0 renal; 98.9% in the test with COLO 205 colon; 113% in the test with DU-145 prostate; 89.8% in the test with K-562 leukemia. The growth is 102% in the test on MALME-3M melanoma; 97.4% in the test on MDA-MB-231 breast; 93.1% in the test with RXF 393 renal; 99.1% with SF-268 CNS; 101% in the test on SF-295 CNS; 98.2% in the test with SF-539 CNS. Also, the growth with UACC-257 melanoma was 102%; in the test with M14 melanoma it was 98.9%.

For `COc1ccc(-c2ccc(-c3ccc(C(=N)N)c(F)c3)s2)cc1`, the growth is -81.9% (active) in the test on NCI-H23 lung; -41% (active) in the test on NCI-H226 lung; -91.5% (active) in the test with NCI-H322M lung; -75.7% (active) in the test on HOP-62 NSCLC; -84.2% (active) with NCI-H460 lung; -87.8% (active) with HOP-92 NSCLC. The growth in the test with NCI-H522 lung is -76.5% (active); with A549/ATCC NSCLC, -81.9% (active); with 786-0 renal, -82.5% (active); with COLO 205 colon, -71.1% (active); in the test with DU-145 prostate, -97.8% (active); in the test on K-562 leukemia, -70.2% (active). Moreover, the growth in the test on MALME-3M melanoma was -62% (active); in the test on MDA-MB-231 breast it was -89% (active); in the test on RXF 393 renal, -80.4% (active); in the test on SF-268 CNS, -89.8% (active); in the test with SF-295 CNS it was -87.5% (active); with SF-539 CNS, -93.7% (active). Further, the growth in the test with UACC-257 melanoma is -87.1% (active); in the test on M14 melanoma, -83.5% (active).

`N#Cc1ncc(-c2cc(F)ccc2F)c(NC2CCCCCC2)n1`: the growth in the test on NCI-H23 lung was 89.9%; in the test with NCI-H226 lung, 92.6%; with NCI-H322M lung it was 73.6%; in the test on HOP-62 NSCLC, 65.9%; in the test with NCI-H460 lung, 48.5%; in the test on HOP-92 NSCLC it was 65.2%. For the same compound, the growth was 68% with NCI-H522 lung; 78% in the test on A549/ATCC NSCLC; 97.6% with 786-0 renal; 100% with COLO 205 colon; 97.8% in the test on DU-145 prostate; 90.2% in the test on K-562 leukemia. For the same compound, the growth is 114% with MALME-3M melanoma; 60.7% in the test on MDA-MB-231 breast; 82.8% in the test on RXF 393 renal; 60% with SF-268 CNS; 69.1% in the test with SF-295 CNS; 79.7% in the test on SF-539 CNS. For the same compound, the growth was 81.8% with UACC-257 melanoma and 104% in the test on M14 melanoma.

As for `Cc1cccc2c(Nc3ccc(NS(C)(=O)=O)cc3)c3ccc([N+](=O)[O-])cc3nc12`, the growth is -17.6% (active) in the test with NCI-H23 lung; -20.8% (active) with NCI-H226 lung; 36.4% in the test on NCI-H322M lung; 14% in the test on HOP-62 NSCLC; -34.6% (active) in the test with NCI-H460 lung; -16.7% (active) in the test on HOP-92 NSCLC. The growth was -68.3% (active) with NCI-H522 lung; 1.51% (active) in the test with A549/ATCC NSCLC; 5.57% (active) in the test on 786-0 renal; 34.9% in the test with COLO 205 colon; -15.3% (active) in the test with DU-145 prostate; 1.15% (active) in the test on K-562 leukemia. Besides, the growth is -22% (active) in the test on MALME-3M melanoma; 61.4% with MDA-MB-231 breast; -31.9% (active) in the test on RXF 393 renal; 12.5% in the test on SF-268 CNS; -15.2% (active) in the test with SF-295 CNS; 16.8% with SF-539 CNS. The growth in the test with UACC-257 melanoma was -16.3% (active); with M14 melanoma it was 16.7%.

Regarding `CCCCN(CCCC)c1ccc(C(=NC(C)CCCN(CC)CC)c2ccc(N(C)C)cc2)cc1` (stereo not given), the growth in the test on NCI-H23 lung is -60.3% (active); in the test with NCI-H226 lung, -34.9% (active); in the test with NCI-H322M lung, -14.2% (active); with HOP-62 NSCLC, -80.4% (active); in the test on NCI-H460 lung, -76.9% (active); with HOP-92 NSCLC, -45.5% (active). Besides, the growth was -66.8% (active) in the test with NCI-H522 lung; -16.4% (active) with A549/ATCC NSCLC; -86.4% (active) in the test with 786-0 renal; -88.4% (active) in the test on COLO 205 colon; 21.1% with DU-145 prostate; -51.3% (active) in the test with K-562 leukemia. For the same compound, the growth is -77.9% (active) with MALME-3M melanoma; -79.4% (active) in the test with MDA-MB-231 breast; -84% (active) in the test on RXF 393 renal; -43.4% (active) in the test on SF-268 CNS; -72% (active) in the test with SF-295 CNS; -73.2% (active) with SF-539 CNS. The results for the growth with UACC-257 melanoma and with M14 melanoma were -70.6% (active) and -83% (active), respectively.
